A selection: hits, their analogues and other compounds. The true share with any hit is near 3%.
VDR inh: blocks the human vitamin D receptor; P11473; VDR-SRC2-3 peptide fluorescence polarization, 2 h; Potency, µM, for inactives: max response, negative = inhibition, most hits filed as inhibitors; actives 0.93% (n = 400,000); note: % is set by controls: 0 for no effect and ±100 for the full control effect
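Fluorescence polarization assay measuring small-molecule disruption of VDR binding to the coregulator peptide SRC2-3. Compounds were pin-transferred (23 nl) into the reagent mix and incubated 2 h at room temperature before reading.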
USP1 inh: blocks the human USP1/UAF1 deubiquitinase complex. recombinant USP1/UAF1, Ub-Rhodamine cleavage fluorescence. actives 0.23% (n = 390,000). Potency, µM (top dose mostly 57.1 µM), for the others: at the highest dose activity change, negative = inhibition, usual class: inhibitors; note: % is set by controls: 0 for no effect and ±100 for the full control effect; nearly all actives have a fitted effect of over 60% in size
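1 nM enzyme complex + cpd, 15 min RT; start with Ub-Rho 150nM final; kinetic fluorescence ex 480/em 540, 6 reads q60 s. Buffer 50mM HEPES pH 7.8, 0.5mM EDTA, 0.1 mg/ml BSA, 1mM TCEP, 0.01% Tween-20.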
TSG101-PTAP inh: blocks PTAP/TSG101 interaction to inhibit HIV-1 budding. AID 493005. 340,000 tested, under 10 active. Fluorescence polarization, FITC-PTAP peptide / Tsg101 binding. Potency, µM (top dose mostly 115 µM), inactives show at the highest dose activity change, negative = inhibition, hits mostly inhibitors; active = well fitted inhibition curve with a large enough effect in the main read-out, with a control signal flat, not every such curve was filed as active; inconclusive = small, poorly fitted or top-dose-only effect, or effect the other way, or a change in a side signal; inactive = no such curve, though single readings can be large or run the other way; note: % of control where 0% means no effect
Target sequence (Q99816 whole entry, looked up): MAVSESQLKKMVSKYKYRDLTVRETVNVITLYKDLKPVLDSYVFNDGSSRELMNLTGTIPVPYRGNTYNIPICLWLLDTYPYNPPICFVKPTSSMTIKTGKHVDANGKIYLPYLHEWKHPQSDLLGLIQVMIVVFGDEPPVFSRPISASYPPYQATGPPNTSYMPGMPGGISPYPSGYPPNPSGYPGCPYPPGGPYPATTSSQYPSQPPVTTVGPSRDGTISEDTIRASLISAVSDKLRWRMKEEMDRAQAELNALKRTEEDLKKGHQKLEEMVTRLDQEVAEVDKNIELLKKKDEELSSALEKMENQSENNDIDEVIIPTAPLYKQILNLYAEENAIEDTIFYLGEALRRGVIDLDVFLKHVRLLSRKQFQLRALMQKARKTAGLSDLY
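Steps: Tsg101 binding domain dispensed (10 uM final), compounds pinned in DMSO, FITC-labeled PTAP-motif peptide added (50 nM final); after 20 min binding at room temperature, polarization measured.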
PLK1 PBD inh: inhibitors of human PLK1 polo-box domain binding; P53350; Plk1 PBD binding of FITC phosphopeptide, fluorescence polarization; Potency, µM, inactives show max response, negative = inhibition, most hits filed as inhibitors; actives 2.8% (n = 360,000); AID 720504; note: series mostly up to about 57 µM; % is set by controls: 0 for no effect and ±100 for the full control effect; nearly all actives have a fitted effect of over 65% in size
KAT2A inh: blocks human GCN5L2 histone acetyltransferase. Q92830. GCN5L2 HAT assay, ThioGlo1 CoA-SH fluorescence. Potency, µM (titrated, usually from 58.9 µM), for inactives: at the highest dose activity change, negative = inhibition, usual class: inhibitors. actives 0.21% (n = 390,000). AID 504327; note: % is set by controls: 0 for no effect and ±100 for the full control effect
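Preincubate 20nM GCN5L2 with compound 15 min, RT → add 50uM ThioGlo1 + 75uM H3(1-25) + 70uM acetyl-CoA → read fluorescence 0 and 20 min. Primary qHTS; fluorescent artifacts likely.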
* marks the source's active call; other numbers are inactive results; ? = inconclusive; / = no result shown. Unless noted, calls come from the whole dose curve; as a rule, active = well fitted curve in the direction sought with a large enough effect; inconclusive = small, poorly fitted or top-dose-only effect, or another doubt; inactive = no such curve, though single readings can be large; an effect the other way counts as inactive or inconclusive. Potency is the fitted concentration of half-maximal effect.

SMILES	VDR inh	USP1 inh	TSG101-PTAP inh	PLK1 PBD inh	KAT2A inh
O=C(c1ccco1)[C@@H]1[C@@H]2C(=O)N(c3ccc(F)cc3)C(=O)[C@@H]2C2c3ccccc3C=CN21 (stereo partly specified)	/	/	/	/	-2.5%
O=C1OC(c2ccccc2)/C(=C(/O)c2ccc(Cl)cc2)C1=O (stereo unspecified)	44.7µM*	-15.3%	-3.9%	-21.9%	-25.1%
CCCC(=O)c1ccc(N2CCC(C)CC2)c(F)c1	-19.1%	-23.9%	-8.7%	23.8µM*	-4.4%
CCOc1ccc(OCC)c(NC(=O)CN2CCN(c3cccc(C)c3C)CC2)c1	-2.9%	-9.1%	-3.6%	3.7%	1.3%
O=C(Nc1ccccc1C(=O)Nc1ccncc1)c1ccccc1	-4.6%	-21.2%	-2.2%	-1.6%	-0.5%
Cc1ccc(CCNC(=O)c2ccc3c(=O)n(-c4ccc(C)cc4)c(=O)[nH]c3c2)cc1	-11.9%	-14.4%	/	/	1.5%
CC(=O)Nc1ccc(/C=C(\C#N)S(=O)(=O)c2ccc(C)cc2)cc1	5.1%	-8.5%	-6.4%	-20.9%	-3.0%
COC(=O)c1cc2oc3ccccc3c2n1Cc1nc(-c2cccc(C)c2)oc1C	28.9%	-11.2%	/	/	-0.6%
Cc1ccc(C)c(S(=O)(=O)Nc2cc(SCC(=O)O)c(O)c3ccccc23)c1	22.4µM*	?	-0.2%	1.5µM*	65.4%
O=C(CN1C(=O)COc2ccc(S(=O)(=O)NC3CCCC3)cc21)NCc1ccc(Cl)cc1	9.8%	-18.7%	/	/	-5.6%
CC(=O)Nc1ccc(C(=O)CSc2nc3ccccc3n2CC(=O)N2CCCC2)cc1	79.4µM*	-5.6%	-4.2%	?	0.8%
CC1SCC(=O)N(CC(=O)Nc2ccc3c(c2)OCCO3)C1=O (stereo unspecified)	12.0%	-13.9%	-2.1%	1.7%	-0.9%
N#Cc1ccc2c(=O)n(-c3ccccc3)sc2c1	/	-1.8%	/	2.99µM*	/
c1coc(CSSCc2ccco2)c1	22.4µM*	-22.3%	1.2%	11.9µM*	3.0%
O=C1C2C3C=CC(CNS(=O)(=O)c4ccccc4)(O3)C2C(=O)N1c1ccc(Cl)cc1 (stereo unspecified)	79.4µM*	-13.1%	0.2%	-6.5%	-9.1%
CCNc1ncc2nc(-c3ccccc3)c(=O)n(C[C@H]3CCCO3)c2n1	-9.9%	/	/	/	?
COc1ccc(OCc2cc(C(=O)N(C)CCC3CCOCC3)no2)c(Cl)c1	?	-2.5%	-0.3%	26.7µM*	-0.5%
CN(C)S(=O)(=O)c1ccc(C(=O)Nc2cccnc2)cc1	19.6%	-1.6%	-12.3%	-9.4%	-14.8%
CN(C)/C=C1/C(=O)N(c2ccc([N+](=O)[O-])cc2)N=C1c1ccccc1	/	/	/	/	-14.5%
COc1cccc(NC(=O)c2cn(C)c(=O)c3cc(OC)c(OC)cc23)c1	-23.9%	-20.3%	-7.9%	2.99µM*	1.6%
O=C(OCC#CCNc1nnc(-c2cccc3ccccc23)o1)c1cccs1	/	/	/	/	-15.1%
O=C1C(SCCO)=C(SCCO)C(=O)c2ccccc21	5.62µM*	6.31µM*	?	2.12µM*	-12.3%
Nc1nnc(SC2CC(=O)N(c3ccccc3)C2=O)s1 (stereo unspecified)	-9.6%	-3.9%	3.8%	29.9µM*	-12.8%
CCOC(=O)N1CCc2c(sc3c2c(=O)n(Cc2ccccc2)c(=O)n3CC(=O)Nc2cccc(CC)c2)C1	12.2%	-14.1%	/	/	-1.3%
O=C(COc1c(Cl)cccc1Cl)NN1C(=O)CSC1=S	-10.2%	-19.5%	0.4%	18.9µM*	-1.3%
SMILES	VDR inh	USP1 inh	TSG101-PTAP inh	PLK1 PBD inh	KAT2A inh
Cc1nn(CCc2nc(-c3ccco3)cs2)c2[nH]c(=O)cc(C(F)(F)F)c12	-82.4%	-13.7%	-1.9%	10.6µM*	-19.7%
CCC1CCc2c(sc(NC(=O)CSc3nc(-c4ccco4)cc(C(F)(F)F)n3)c2C#N)C1 (stereo unspecified)	-9.6%	0.6%	-1.0%	23.8µM*	-6.0%
c1ccc(SCCN2CCN(c3ccccc3)CC2)cc1	8.3%	-10.5%	-0.6%	-18.0%	-9.4%
Cc1ccc(NC(=O)CCC(=O)NNS(=O)(=O)c2ccccc2)cc1C	?	-7.8%	-3.7%	26.7µM*	-1.7%
O=C(c1cc(-c2ccc(Cl)cc2)on1)N1CCCCCC1	?	-19.0%	-2.3%	26.7µM*	-2.3%
Nc1cccc(-n2nnnc2CN2CCOCC2)c1	44.7µM*	-14.9%	-7.1%	10.6µM*	8.3%
CNC(=S)N(Cc1cccs1)Cc1cc2ccc(OC)cc2[nH]c1=O	-0.3%	-5.3%	-1.5%	-14.8%	0.9%
COC(=O)[C@H]1O[C@@H](c2cc(OC)c(C)c(OC)c2O)[C@H](C)[C@@H](O)[C@H]1C	-6.2%	/	/	/	/
COc1cc(/C=C/C(=O)Nc2ccc(C)cc2)cc(OC)c1OC	-9.3%	-4.4%	-0.9%	5.8%	-11.6%
O=C(NCc1cccs1)c1cccc2c(-c3ccc(F)c(F)c3)coc12	/	/	/	-11.6%	/
N#Cc1ccccc1OCC(O)CNCCNC(=O)Nc1ccccc1 (stereo unspecified)	10.8%	/	/	/	-1.8%
O=C(Nc1ccc(OCc2ccccc2)cc1)c1cccnc1	-4.6%	-0.3%	-4.3%	-0.6%	-8.4%
O=C(NC(=S)Nc1ccc(Cl)c(C(=O)O)c1)c1ccco1	-13.5%	-21.4%	0.4%	-28.5%	-27.7%
c1ccc(-c2nc(N3CCOCC3)cc(N3CCOCC3)n2)cc1	22.1%	-22.7%	-0.3%	11.7%	-12.6%
COc1ccc2cc(CNc3ccccc3)c(=O)n(CC(=O)Nc3ccc(C(C)=O)cc3)c2c1	2.9%	?	/	/	-6.0%
NC(=O)N/N=C/c1c(F)c(F)c(F)c(F)c1F	25.1µM*	-16.1%	-3.9%	21.2µM*	0.9%
CC(=O)NC1=NN(C(C)=O)C2(S1)C(=O)N(C(C)=O)c1ccc(C)cc12 (stereo unspecified)	?	-3.0%	-2.7%	26.7µM*	-0.3%
CC(=O)N1c2ccc(S(=O)(=O)N3CCCCCC3)cc2CC1C(=O)NCc1ccc(Cl)cc1 (stereo unspecified)	5.2%	-24.3%	/	/	-7.9%
CN(C)c1ccc(-c2cncnc2Nc2ccc(F)cc2)cc1	44.7µM*	/	/	/	?
Cc1nc(-c2ccccc2)cc(N2CCCC2)n1	3.8%	-8.5%	-9.3%	-0.9%	0.0%
Cc1cc(C)n(-c2cc(-c3ccccc3)nc(C)n2)n1	-10.1%	-1.2%	0.5%	18.9µM*	-5.4%
